High-throughput results (PubChem)
This is a sample that favours compounds with a hit; in the whole collection about 12% have one here.
Cycloheximide cs – counter-screen for Shiga toxin inhibitors: cycloheximide protein synthesis inhibition. cell reporter, cycloheximide protein synthesis inhibition counterscreen. max response, %. 300,000 tested, 12% active; in the data active means max response mostly above about 13%, no sharp cut-off; inactive means mostly below about 14%; further: read at 38.3 µM for the half of the compounds with a filed dose; 0% is about no effect
Shiga toxin inh – inhibitors of Shiga toxin in Vero cells; 290,000 tested, 9.2% active; inhibition, % at 38.7 µM; Vero cells, Shiga toxin protein synthesis inhibition reporter; AID 2315; in the data active means inhibition mostly above about 28%, no sharp cut-off; inactive means mostly below about 43%; further: 0% is about no effect
SARS PLP yeast – blocks SARS-CoV papain-like protease in a yeast assay; AID 485353; Potency, µM (top dose mostly 32.9 µM), inactives show top-dose activity, positive = growth rescue, most hits filed as activators; 330,000 tested, 0.19% active; S. cerevisiae expressing SARS-CoV PLpro, growth rescue; further: potency means the concentration at half of the fitted maximal effect; 0% is about no effect; nearly all actives have a fitted effect of over 55% in size
NS1 function inh – inhibitors of influenza NS1 protein function; Potency, µM (titrated, usually from 46.1 µM), without a hit: at the top dose activity, positive = more growth; 270,000 tested, 0.4% active; AID 2326; further: potency means the concentration at half of the fitted maximal effect; actives are rising curves; nearly all actives have a fitted effect of over 50% in size
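Recovery from NS1-induced slow growth read by OD600 in budding yeast switched to galactose assay medium (pH 6.0, -URA) at 1:100 dilution. Compound 23 nl per well; the matching strain lacking NS1 serves as control.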
* = called active by the depositor; i = inactive; ? = inconclusive; · = not tested or not shown; + = active, no number. Unless noted, the call rests on the fitted dose curve.

SMILES	Cycloheximide cs	Shiga toxin inh	SARS PLP yeast	NS1 function inh
CCn1c(C)nc2cc(C(=O)N/N=C(\C)c3ccccc3O)ccc21	31*	85*	-4%	·
COc1ccc(-c2nnc(SCc3nnc(-c4ccc(Cl)cc4)o3)n2-c2ccccc2)cc1	24*	57	·	-51%
COc1cc(/C=C/C(=O)OCC(=O)N2c3ccccc3NC(=O)C2(C)C)cc(OC)c1OC	·	·	-3%	·
COc1ccc(C(=O)NNC(=O)CCn2nnc(-c3ccc(C)cc3)n2)cc1OC	-2	2	-1%	·
COc1cccc(NC(=O)CNC(=O)c2cccs2)c1	26*	61*	1%	-3%
O=C(OCc1c(Cl)cccc1Cl)c1cccnc1Cl	-4	-10	-2%	-8%
O=C(NC1CCN(S(=O)(=O)c2ccccc2F)CC1)c1cccnc1	-2	-4	-2%	-12%
O=C(O)CCCNC(=O)CCCn1nnc2ccccc2c1=O	-2	46	1%	6%
CN(CC(=O)Nc1ccc(Cl)c(C(F)(F)F)c1)C(=O)c1ccc2c(c1)OCCO2	·	·	2%	·
COc1ccc(CNC(=O)CSCc2ccccc2Cl)cc1	62*	66*	-3%	-4%
CC(=O)c1ccc(N2CCN(c3ncccn3)CC2)cc1	29*	48	·	16%
Cc1ccc2nc(CCCc3nc4ccc(C)cc4[nH]3)[nH]c2c1	-1	2	-1%	5%
Cc1ccc(NC(=S)NCC23C=CC(O2)C2C(=O)N(c4ccc(C)cc4)C(=O)C23)cc1 (centres undefined)	56*	7	-85%	-27%
CC(C)(C)NC(=O)CSc1ncccc1-c1nc2ccccc2[nH]1	26*	26*	10%	11%
O=C(NNC(=O)c1ccc[nH]1)Nc1cccc(C(F)(F)F)c1	43*	72*	?	1%
O=C(NCC1CCCO1)c1cc(C(=O)C2CCCCC2)c[nH]1 (centres undefined)	13	22	-4%	·
CCOC(=O)c1ccc(-n2nc(C)cc2C)cc1	15*	+	1%	-4%
Cc1ccc(NC(=O)/C(C#N)=C/c2ccc(C)s2)c(C)c1	40*	53	11%	1%
CCN(CC)c1ccc(NC(=O)c2cnn(CC)c2)cc1	44*	100*	0%	0%
c1ccc2cc(OCCOCCOc3ccc4ccccc4c3)ccc2c1	2	-4	0%	1%
CC(=O)N=Nc1[nH]c(N)c2ccccc12	-2	-20	0%	·
O=C(Cn1[nH]c(=O)c2ccccc2c1=O)NCCN1C(=O)S/C(=C\c2ccccc2)C1=O	·	·	-1%	·
CCc1ccc(NC2=NCCCS2)cc1	15*	35*	-3%	-4%
COCC1CCCCN1C(=O)c1ccc(OC)c(OC2CCN(C(C)C)CC2)c1 (centres undefined)	57*	93*	-4%	-9%
Cc1cc(Cl)c2oc(C(=O)N(C)Cc3cc(C)[nH]n3)c(C)c2c1	10	12	-2%	-40%
SMILES	Cycloheximide cs	Shiga toxin inh	SARS PLP yeast	NS1 function inh
CC(=O)NCCC(=O)N1CCCC(N2CCN(c3cccc(Cl)c3)CC2)C1 (centres undefined)	11	14	1%	5%
O=[N+]([O-])c1cnc(Nc2ccccc2)nc1Nc1ccccc1	18	0	1%	-1%
CCOc1ccc(NC(=S)NCc2ccc3c(c2)OCO3)cc1	9.1*	23	-2%	8%
Cc1ccc(C(=O)NCc2ccco2)cc1	18*	37	2%	0%
COc1ccc(/C=C/C2=CCN(C)CC2)cc1	46*	63*	-1%	1%
Cc1ccc(C2=NN(S(C)(=O)=O)C(c3ccc4nccnc4c3)C2)cc1 (centres undefined)	19*	46*	5%	7%
c1ccc(Cc2nnc3sc(-c4ccc5c(c4)OCCO5)nn23)cc1	36*	56	0%	-56%
O=C(Nc1nc(-c2ccccc2)cs1)c1cccs1	88*	123*	-36%	-57%
Cc1ccc(S(=O)(=O)N2CCCC(c3nc4c(nnn4Cc4ccc5c(c4)OCCO5)c(=O)[nH]3)C2)cc1 (centres undefined)	-1	-3	-3%	17%
O=[N+]([O-])c1nn(-c2ccc3c(c2)OCCO3)n(O)c1=Nc1ccc(Cl)cc1	34*	117*	12%	-9%
Cn1cc(Cl)c(C(=O)Nc2cccc(Cl)c2Cl)n1	42*	29	15%	-3%
O=C1c2oc3ccccc3c(=O)c2C(c2ccc(O)cc2)N1c1nccs1 (centres undefined)	7	-4	1%	·
Cc1ccc(NC2c3ncccc3C(=O)N2c2ccccc2C)cc1C (centres undefined)	22*	72*	-1%	-7%
CCN(CC(=O)NCc1ccc(F)cc1)c1ccc(S(C)(=O)=O)cc1[N+](=O)[O-]	-8	17	-1%	·
C/C(=N/NC(=O)c1cccs1)c1ccc(NC(=O)COc2ccc(Cl)cc2Cl)cc1	33*	94*	-2%	-2%
